Each structure is given as a SMILES string. For some assays here: Results with a measured potency or affinity are listed apart.

Set-up in all cases: scale not given: direction of the effect not stated beside the values
For assay [1], the target named is Protein translocase subunit SecA (Escherichia coli (strain K12)) (UniProt P10408). The assay can be described thus: Assay to Identify E. coli SecA ATPase Inhibitors. Format: functional. Particulars: 30 µM.
Assay [2] addresses T1, Ubiquitin-activating enzyme e1, putative (Leishmania donovani (strain BPK282A1)) (UniProt E9BSI1).
T1 sequence (whole entry): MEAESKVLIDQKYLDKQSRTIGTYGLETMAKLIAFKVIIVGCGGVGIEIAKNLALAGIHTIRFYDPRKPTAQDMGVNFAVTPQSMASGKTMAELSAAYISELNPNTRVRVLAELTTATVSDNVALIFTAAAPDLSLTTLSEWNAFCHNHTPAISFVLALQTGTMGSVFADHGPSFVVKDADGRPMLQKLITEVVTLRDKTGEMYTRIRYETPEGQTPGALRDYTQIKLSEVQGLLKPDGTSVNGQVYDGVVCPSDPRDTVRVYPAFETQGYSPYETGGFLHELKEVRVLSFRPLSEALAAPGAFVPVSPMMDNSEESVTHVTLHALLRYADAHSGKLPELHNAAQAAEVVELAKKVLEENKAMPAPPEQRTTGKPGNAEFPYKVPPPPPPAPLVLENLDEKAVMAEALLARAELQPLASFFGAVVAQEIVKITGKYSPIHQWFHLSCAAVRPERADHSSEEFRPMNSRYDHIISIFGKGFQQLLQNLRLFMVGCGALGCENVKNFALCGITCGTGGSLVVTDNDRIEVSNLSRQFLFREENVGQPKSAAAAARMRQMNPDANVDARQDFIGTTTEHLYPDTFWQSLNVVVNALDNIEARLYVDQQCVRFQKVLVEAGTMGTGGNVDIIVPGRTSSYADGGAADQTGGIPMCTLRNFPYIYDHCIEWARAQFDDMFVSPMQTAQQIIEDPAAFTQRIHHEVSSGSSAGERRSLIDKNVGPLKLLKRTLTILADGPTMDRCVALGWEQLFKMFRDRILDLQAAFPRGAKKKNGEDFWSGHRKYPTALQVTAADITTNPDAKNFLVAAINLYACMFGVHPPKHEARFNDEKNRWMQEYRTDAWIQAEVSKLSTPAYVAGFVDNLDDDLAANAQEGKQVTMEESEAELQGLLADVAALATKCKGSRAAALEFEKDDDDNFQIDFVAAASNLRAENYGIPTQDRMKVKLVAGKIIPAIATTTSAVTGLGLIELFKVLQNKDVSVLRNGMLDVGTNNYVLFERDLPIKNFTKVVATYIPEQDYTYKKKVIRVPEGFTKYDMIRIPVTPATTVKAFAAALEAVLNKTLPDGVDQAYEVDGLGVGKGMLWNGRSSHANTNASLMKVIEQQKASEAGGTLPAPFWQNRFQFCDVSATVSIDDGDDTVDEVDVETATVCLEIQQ
Kind of assay: Leishmania donovani Ubiquitin Activating Enzyme (LdE1). The assay is classed as functional. Conditions: 30 µM.

In assay [3] the target is AMP-activated protein kinase, AMPK (Homo sapiens) (UniProt P54646+O43741+P54619+Q9UGJ0+Q9Y478+Q13131+Q9UGI9). The assay can be described thus: AMP-dependent Kinase enzyme assay. An in vitro enzyme assay that detects ADP turnover that is directly proportional to AMPK activity. This uses naive AMPK that is activated during the assay with MK-8722. Format: functional. Particulars: 30 µM.

The target of assay [4] is Sialic acid-binding Ig-like lectin 9 (Homo sapiens) (UniProt Q9Y336). Kind of assay: Hs-Siglec9 ALPHAscreen SOP 20170721. Conditions: 10 µM. (In general: In Alpha technology, singlet oxygen from a donor bead excites a nearby acceptor bead.)
Chain of Sialic acid-binding Ig-like lectin 9 (Homo sapiens) (Q9Y336 whole entry): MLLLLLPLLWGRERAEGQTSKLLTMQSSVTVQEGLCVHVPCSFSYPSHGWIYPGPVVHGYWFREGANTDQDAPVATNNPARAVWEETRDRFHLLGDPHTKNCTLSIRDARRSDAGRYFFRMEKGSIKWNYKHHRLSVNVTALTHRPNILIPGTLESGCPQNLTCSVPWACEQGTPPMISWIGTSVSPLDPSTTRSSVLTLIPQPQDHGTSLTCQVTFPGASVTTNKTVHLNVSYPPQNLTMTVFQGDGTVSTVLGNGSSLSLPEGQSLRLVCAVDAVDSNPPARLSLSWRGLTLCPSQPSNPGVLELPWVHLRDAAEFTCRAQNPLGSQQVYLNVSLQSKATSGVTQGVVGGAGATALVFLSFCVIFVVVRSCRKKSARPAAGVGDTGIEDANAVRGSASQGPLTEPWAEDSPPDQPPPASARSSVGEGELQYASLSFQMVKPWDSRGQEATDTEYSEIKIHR
The next assay has as its system Trypanosoma cruzi. Kind of assay: Trypanosoma cruzi phosphomannomutase and mannose-1-phosphate guanylyltransferase assay. The assay is classed as functional. Particulars: 10 µM.
The target of assay [5] is T2, Arginase-2, mitochondrial (Homo sapiens) (UniProt P78540).
T2 sequence (whole entry): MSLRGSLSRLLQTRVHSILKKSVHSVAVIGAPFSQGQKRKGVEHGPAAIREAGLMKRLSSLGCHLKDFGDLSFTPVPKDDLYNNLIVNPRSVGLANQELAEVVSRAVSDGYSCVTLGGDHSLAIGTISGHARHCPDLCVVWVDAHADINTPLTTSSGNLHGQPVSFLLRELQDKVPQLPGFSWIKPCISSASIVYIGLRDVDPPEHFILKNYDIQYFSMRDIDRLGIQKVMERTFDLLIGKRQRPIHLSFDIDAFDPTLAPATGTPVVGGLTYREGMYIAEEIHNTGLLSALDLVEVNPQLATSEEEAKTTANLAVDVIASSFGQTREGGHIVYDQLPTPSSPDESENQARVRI
The assay can be described thus: in vitro enzyme assay to detect the production of urea directly proportional to the activity of Arginase II. Also: in the data most compounds retested in dose-response had high values. Conditions: 33.3 µM. The assay is classed as functional.

The target of assay [6] is T3, Proteasome subunit beta (Trypanosoma cruzi) (UniProt O96673).
T3 sequence (whole entry): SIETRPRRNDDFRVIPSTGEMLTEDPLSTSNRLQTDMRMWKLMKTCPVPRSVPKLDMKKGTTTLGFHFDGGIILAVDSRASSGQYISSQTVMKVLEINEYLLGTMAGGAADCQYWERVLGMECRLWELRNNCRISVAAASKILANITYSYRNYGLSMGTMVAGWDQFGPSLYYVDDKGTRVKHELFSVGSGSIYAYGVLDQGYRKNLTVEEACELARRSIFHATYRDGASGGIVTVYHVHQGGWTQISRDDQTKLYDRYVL
Kind of assay: Trypanosoma cruzi proteasome chymotrypsin-like activity (TcProtChymo) assay. Also: in the data most compounds retested in dose-response had high values. Format: functional. Conditions: 9.37 µM.

The species named for a further assay is Homo sapiens. Kind of assay: To identify inhibition of the IFN signalling (Jak-Stat) pathway via expression of an eGFP reporter gene under the control of an IFN-stimulated response element (ISRE) containing MxA promoter. Conditions: 30 µM. Format: functional. In general terms: In a reporter assay the amount or activity of a reporter protein is the signal.

The target in assay [7] is T4, Tyrosyl-tRNA synthetase, putative (Trypanosoma cruzi (strain CL Brener)) (UniProt Q4DSP6).
T4 sequence (whole entry): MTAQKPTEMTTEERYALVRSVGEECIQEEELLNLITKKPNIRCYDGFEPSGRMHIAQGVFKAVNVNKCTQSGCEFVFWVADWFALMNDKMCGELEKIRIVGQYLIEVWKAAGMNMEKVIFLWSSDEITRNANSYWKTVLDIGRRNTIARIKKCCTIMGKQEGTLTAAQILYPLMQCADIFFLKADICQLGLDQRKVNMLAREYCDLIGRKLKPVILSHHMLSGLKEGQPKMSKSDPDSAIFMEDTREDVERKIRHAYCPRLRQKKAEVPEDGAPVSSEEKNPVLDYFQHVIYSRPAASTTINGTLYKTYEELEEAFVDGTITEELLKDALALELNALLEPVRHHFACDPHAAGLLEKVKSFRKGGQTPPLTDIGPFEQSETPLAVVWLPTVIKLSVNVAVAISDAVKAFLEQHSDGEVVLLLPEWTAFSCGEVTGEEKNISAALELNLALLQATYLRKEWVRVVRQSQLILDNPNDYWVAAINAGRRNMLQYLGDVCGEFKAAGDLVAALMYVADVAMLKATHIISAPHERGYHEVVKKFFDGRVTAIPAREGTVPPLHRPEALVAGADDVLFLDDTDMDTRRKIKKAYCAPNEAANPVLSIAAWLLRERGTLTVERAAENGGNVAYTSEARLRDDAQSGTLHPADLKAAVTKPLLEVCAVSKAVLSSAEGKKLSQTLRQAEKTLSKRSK
The assay can be described thus: Trypanosoma cruzi tyrosyl tRNA synthetase (TcYRS) _High Tyrosine SOP. Also: in the data most compounds retested in dose-response had high values. Particulars: 30 µM. Format: functional.

The target of assay [8] is T4, Tyrosyl-tRNA synthetase, putative (Trypanosoma cruzi (strain CL Brener)). Kind of assay: Trypanosoma cruzi tyrosyl tRNA synthetase (TcYRS) SOP. Format: functional. Conditions: 30 µM.
The target in assay [9] is Chromo domain-containing protein 1 (Saccharomyces cerevisiae (strain ATCC 204508 / S288c) (Baker's yeast)) (UniProt P32657). The assay can be described thus: ScCHD-1 Enzyme Inhibition Assay. Also: in the data most compounds retested in dose-response had high values. Format: functional. Conditions: 30 µM.
Chain of Chromo domain-containing protein 1 (Saccharomyces cerevisiae (strain ATCC 204508 / S288c) (Baker's yeast)) (P32657 whole entry, the tested form may be a part): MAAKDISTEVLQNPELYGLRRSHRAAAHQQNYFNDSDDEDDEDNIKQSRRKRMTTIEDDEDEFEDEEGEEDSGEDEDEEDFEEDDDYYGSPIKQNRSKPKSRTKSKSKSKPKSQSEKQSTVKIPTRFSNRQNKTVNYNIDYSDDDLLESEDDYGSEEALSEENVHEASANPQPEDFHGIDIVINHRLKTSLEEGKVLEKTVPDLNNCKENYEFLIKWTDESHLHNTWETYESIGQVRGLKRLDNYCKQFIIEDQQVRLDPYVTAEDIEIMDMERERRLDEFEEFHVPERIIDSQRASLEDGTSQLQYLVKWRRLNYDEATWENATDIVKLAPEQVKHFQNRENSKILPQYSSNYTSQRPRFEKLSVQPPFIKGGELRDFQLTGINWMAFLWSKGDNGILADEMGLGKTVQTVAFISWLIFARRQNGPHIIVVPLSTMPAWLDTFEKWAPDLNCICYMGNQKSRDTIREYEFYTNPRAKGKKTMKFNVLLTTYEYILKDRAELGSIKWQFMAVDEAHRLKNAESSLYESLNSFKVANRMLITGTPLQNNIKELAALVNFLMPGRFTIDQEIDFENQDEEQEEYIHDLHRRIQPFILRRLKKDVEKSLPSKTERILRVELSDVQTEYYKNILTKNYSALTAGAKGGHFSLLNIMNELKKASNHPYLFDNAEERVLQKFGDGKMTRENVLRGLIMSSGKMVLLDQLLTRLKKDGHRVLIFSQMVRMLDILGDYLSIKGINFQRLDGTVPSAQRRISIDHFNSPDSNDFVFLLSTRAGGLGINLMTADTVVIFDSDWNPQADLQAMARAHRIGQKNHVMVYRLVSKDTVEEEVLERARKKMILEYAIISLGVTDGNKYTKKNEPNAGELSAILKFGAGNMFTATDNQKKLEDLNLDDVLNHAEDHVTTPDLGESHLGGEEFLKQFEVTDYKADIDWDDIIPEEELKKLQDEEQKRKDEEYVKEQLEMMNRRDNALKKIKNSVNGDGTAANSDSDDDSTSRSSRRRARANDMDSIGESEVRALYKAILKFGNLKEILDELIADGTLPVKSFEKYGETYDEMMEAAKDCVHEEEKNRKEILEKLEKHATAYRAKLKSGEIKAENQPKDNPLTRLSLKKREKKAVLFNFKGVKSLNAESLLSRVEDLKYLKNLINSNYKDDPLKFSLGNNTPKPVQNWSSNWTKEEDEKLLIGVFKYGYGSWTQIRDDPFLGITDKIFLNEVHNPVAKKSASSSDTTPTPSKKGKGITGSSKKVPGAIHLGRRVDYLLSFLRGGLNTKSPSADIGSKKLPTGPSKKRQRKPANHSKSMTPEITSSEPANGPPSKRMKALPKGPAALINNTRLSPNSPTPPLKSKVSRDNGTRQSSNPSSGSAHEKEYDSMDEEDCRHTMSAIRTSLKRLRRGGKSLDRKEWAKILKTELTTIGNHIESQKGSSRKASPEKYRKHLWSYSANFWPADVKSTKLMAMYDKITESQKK

Chain of Protein translocase subunit SecA (Escherichia coli (strain K12)) (P10408 whole entry): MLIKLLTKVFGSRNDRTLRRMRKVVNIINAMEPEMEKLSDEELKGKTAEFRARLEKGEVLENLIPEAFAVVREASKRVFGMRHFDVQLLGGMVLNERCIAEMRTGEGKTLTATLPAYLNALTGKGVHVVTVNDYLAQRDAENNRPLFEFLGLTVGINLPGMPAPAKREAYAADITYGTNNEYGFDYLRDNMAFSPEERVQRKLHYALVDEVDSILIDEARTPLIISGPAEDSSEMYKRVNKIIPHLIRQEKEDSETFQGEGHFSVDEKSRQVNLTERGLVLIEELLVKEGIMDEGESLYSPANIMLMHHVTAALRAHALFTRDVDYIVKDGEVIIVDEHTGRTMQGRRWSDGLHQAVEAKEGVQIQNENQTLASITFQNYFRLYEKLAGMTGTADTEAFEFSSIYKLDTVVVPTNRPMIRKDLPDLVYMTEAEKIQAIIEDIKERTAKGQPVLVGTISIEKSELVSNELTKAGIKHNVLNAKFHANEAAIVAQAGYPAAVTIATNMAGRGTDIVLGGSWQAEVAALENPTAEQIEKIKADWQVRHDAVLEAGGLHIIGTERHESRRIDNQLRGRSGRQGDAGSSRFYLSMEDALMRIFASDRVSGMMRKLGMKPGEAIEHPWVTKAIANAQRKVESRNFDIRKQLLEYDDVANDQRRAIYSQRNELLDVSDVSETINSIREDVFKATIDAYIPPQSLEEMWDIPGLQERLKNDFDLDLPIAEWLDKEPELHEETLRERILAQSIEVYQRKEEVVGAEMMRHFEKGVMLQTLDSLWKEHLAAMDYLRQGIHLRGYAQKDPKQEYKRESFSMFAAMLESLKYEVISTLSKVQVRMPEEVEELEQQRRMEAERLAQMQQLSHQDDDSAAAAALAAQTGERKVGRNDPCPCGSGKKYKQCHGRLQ

As to `CC(C)c1cc(NCC(C)N2CCCC2)n2nccc2n1` (stereo not given), the Percent Effect in assay [1] is 1.2%; in assay [2], 8.11%; in assay [3], 1.17%; in assay [4], 6.08%; in the assay with Trypanosoma cruzi, -2.51%; in assay [5] it was -1.43%. In addition, the Percent Effect in assay [6] is 20.5%; in the assay listed under Homo sapiens, 6.7%; in assay [7] it was 12.2%; in assay [8] it was 17.1%; in assay [9], -5.28%.

As for `O=C(Nc1ccc(CCN2CCC(O)CC2)cc1)Nc1cccnc1`, the Percent Effect is -1.45% in assay [1]; 5.41% in assay [2]; -3.72% in [3]; 8.33% in [4]; -1.54% in the assay on Trypanosoma cruzi; -1.91% in [5]. The Percent Effect is 18.4% in assay [6]; 8.03% in the assay listed under Homo sapiens; 6.88% in assay [7]; 4.88% in assay [8]; -3.57% in assay [9].

In the case of `O=C(O)c1csc(S(=O)(=O)N2CCCc3ccc(F)cc32)c1`, the Percent Effect in [1] is -6.97%; in assay [2], -2.67%; in assay [3] it was -4.41%; in assay [4], 4.48%; in the assay with Trypanosoma cruzi, 0.682%; in assay [5] it was 0%. Besides, the Percent Effect is 6.1% in [6]; 8.48% in the assay filed under Homo sapiens; -13.7% in [7]; -13.6% in assay [8]; -5.31% in [9].

As to `O=C(NCc1cc[nH]n1)N1CCCCC(N2CCCC2)C1` (stereo not given), the Percent Effect in [1] is -3.54%; in assay [2] it was -10.5%; in assay [3], -9.14%; in [4], 11.7%; with Trypanosoma cruzi, 6.44%; in assay [5], 2.16%. The Percent Effect turned out to be 1.27% in [6]; 7.32% in the assay filed under Homo sapiens; 7.39% in assay [7]; 23.5% in assay [8]; 3.8% in assay [9].

Regarding `CCCn1c(C)cc(C(=O)CN2C(=O)c3ccccc3CS2(=O)=O)c1C`, the Percent Effect in [1] is 2.47%; in assay [2], -18.9%; in assay [3] it was -2.92%; in assay [4] it was 7.94%; with Trypanosoma cruzi, 0%; in [5], 1.91%. The Percent Effect was 14.7% in [6]; 21.2% in the assay filed under Homo sapiens; -10.1% in assay [7]; 0% in assay [8]; 8.3% in [9].

`O=C(CCn1ccccc1=O)Nc1ccc(I)cc1`: the Percent Effect was -2.63% in assay [1]; 2.7% in assay [2]; -7.9% in [3]; 21.2% in assay [4]; 0.684% with Trypanosoma cruzi; -0.248% in [5]. Also, the Percent Effect in assay [6] is 16.6%; in the assay filed under Homo sapiens, 5.89%; in [7] it was 1.07%; in assay [8], 6.17%; in assay [9], 6.86%.

For `COCCN1CCN(C(=O)C2CC=CC2)Cc2cccnc21`, the Percent Effect in assay [1] was -4.04%; in assay [2] it was 8%; in [3], 10.1%; in assay [4] it was 4.75%; with Trypanosoma cruzi, 7.14%; in assay [5] it was -55.4%. Besides, the Percent Effect is 10.4% in assay [6]; -18.4% in the assay filed under Homo sapiens; 3.12% in [7]; 17.5% in [8]; -7.24% in [9].

Take `CCN(C(=O)COC)C(c1cccnc1)c1cc(C)cc(C)c1` (stereo not given): the Percent Effect in assay [1] is 0.0465%; in assay [2], 2.74%; in assay [3] it was 4.88%; in [4] it was 27.6%; in the assay on Trypanosoma cruzi it was -11.3%; in [5], 1.6%. Also, the Percent Effect is 12.9% in assay [6]; 22.9% in the assay filed under Homo sapiens; -2.08% in assay [7]; -8.64% in assay [8]; -2.33% in [9].

With `Cc1[nH]ncc1CCCNC(=O)Nc1ccc(C#N)cc1`, the Percent Effect is -1.53% in assay [1]; 5.41% in assay [2]; 8.53% in [3]; 1.92% in assay [4]; 3.28% in the assay with Trypanosoma cruzi; 2.38% in assay [5]. For the same molecule, the Percent Effect was 7.41% in assay [6]; 15.2% in the assay filed under Homo sapiens; 7.94% in [7]; 9.76% in assay [8]; -1.92% in assay [9].

Turning to `Cc1cc(CN2Cc3ccccc3CC2c2nnc(C)o2)on1` (stereo not given), the Percent Effect in assay [1] is -3.58%; in assay [2], 2.6%; in assay [3], 6.16%; in assay [4], 3.48%; in the assay with Trypanosoma cruzi it was 2.25%; in assay [5], 4.84%. Also, the Percent Effect in assay [6] is 0.728%; in the assay listed under Homo sapiens it was -4.28%; in assay [7] it was 6.67%; in assay [8], 9.41%; in [9] it was -13.4%.
